In PubChem BioAssay (NCI):
This is part of a sample that, as a whole, favours compounds with a hit. Of some 79,000 tested, about 15% had one in any assay. Calls of active or inactive are those of the source. Cut-off read from the data, not from the text of the source: active = growth inhibition above about 70%; inactive = the rest.

What was measured:
[1] = NCI Yeast Anticancer Drug Screen. Data for the wt1 strain (AID 149);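 note: 0% = growth of vehicle-treated wt1 cultures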; conditions: S. cerevisiae wt1 strain (SPY 50644) growth inhibition, active compounds read high
In short: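 wt1 strain grown with compound or vehicle; inhibition taken from the growth difference.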

[2] = NCI Yeast Anticancer Drug Screen. Data for the rad50EPP+ strain (AID 151);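 note: 0% = growth of vehicle-treated control cultures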; conditions: S. cerevisiae rad50 mutant strain, active compounds read high
In short: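 Compounds were applied to the rad50EPP+ yeast strain, which bears a defined DNA repair alteration, and growth inhibition was determined relative to vehicle-treated cultures.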

[3] = NCI Yeast Anticancer Drug Screen. Data for the rad50 strain (AID 155);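 note: 0% = growth of vehicle-only cultures of the same strain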; conditions: S. cerevisiae rad50 strain growth inhibition, active compounds read high
In short: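 DNA repair mutant yeast, compound exposure, growth read-out; inhibition is taken relative to vehicle.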

[4] = NCI Yeast Anticancer Drug Screen. Data for the mec2-1 strain (AID 157); conditions: S. cerevisiae mec2-1 strain, active compounds read high
In short: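 Strain: mec2-1 (DNA repair/cell cycle alteration). Compound exposure, then growth measured; inhibition expressed relative to vehicle.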

[5] = NCI Yeast Anticancer Drug Screen. Data for the rad14 strain (AID 159);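 note: 0% = growth of vehicle-treated control cultures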; conditions: S. cerevisiae rad14 strain growth inhibition, active compounds read high
In short: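 DNA repair-defective yeast, compound-exposed; % growth inhibition derived by comparison with vehicle-treated controls.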

[6] = NCI Yeast Anticancer Drug Screen. Data for the sgs1 mgt1 strain (AID 161);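 note: 0% = growth of cultures given vehicle only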; conditions: S. cerevisiae sgs1 mgt1 strain, active compounds read high
In short: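 Test agents were incubated with a DNA-repair-mutant yeast strain. Growth was then read and compared against vehicle-treated controls.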

[7] = NCI Yeast Anticancer Drug Screen. Data for the CLN2oe strain (AID 163);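 note: 0% = growth of vehicle-only control cultures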; conditions: S. cerevisiae CLN2oe strain, active compounds read high
In short: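 Growth of a genetically modified yeast strain is measured after compound exposure and compared with cultures given vehicle alone.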

[8] = NCI Yeast Anticancer Drug Screen. Data for the cln2 rad14 strain (AID 165);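 note: 0% = growth equal to vehicle treated cultures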; conditions: S. cerevisiae cln2 rad14 strain, active compounds read high
In short: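 Compounds are applied to the cln2 rad14 yeast strain, and growth is then compared with that of vehicle-treated cultures to give inhibition.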

[9] = NCI Yeast Anticancer Drug Screen. Data for the bub3 strain (AID 167); conditions: S. cerevisiae bub3 mutant strain, active compounds read high
In short: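 In this screen, a yeast mutant lacking normal mitotic checkpoint function is challenged with compound. Relative growth versus vehicle gives the inhibition value.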

[10] = NCI Yeast Anticancer Drug Screen. Data for the wt2 strain (AID 169);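 note: 0% = growth of vehicle-treated yeast cultures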; conditions: S. cerevisiae wt2 strain growth inhibition, active compounds read high
In short: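 This strain belongs to a panel of yeast strains with defined genetic alterations in DNA damage repair or cell cycle control. Compounds are applied, and growth inhibition is measured against vehicle-treated cultures.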

[11] = NCI Yeast Anticancer Drug Screen. Data for the mlh1 strain (AID 171);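 note: 0% = growth of vehicle-treated control cultures of the same strain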; conditions: S. cerevisiae mlh1 strain growth inhibition, active compounds read high
In short: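 Growth of the mutant yeast strain after compound exposure, expressed as inhibition relative to vehicle-only controls.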

[12] = NCI Yeast Anticancer Drug Screen. Data for the sgs1 strain (AID 173);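 note: 0% = growth of vehicle-only control cultures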; conditions: S. cerevisiae sgs1 mutant, active compounds read high
In short: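 Growth of a yeast strain bearing a defined genetic alteration is measured after compound treatment. Inhibition is expressed relative to vehicle-only controls.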

[13] = NCI Yeast Anticancer Drug Screen. Data for the mlh1 rad18 strain (AID 175); conditions: S. cerevisiae mlh1 rad18 strain growth inhibition, active compounds read high
In short: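 Read-out is yeast growth inhibition, calculated against vehicle-only controls. The compound was applied to a strain engineered with DNA damage repair alterations.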

[14] = NCI Yeast Anticancer Drug Screen. Data for the rad18 strain (AID 177); conditions: S. cerevisiae rad18 mutant growth inhibition, active compounds read high
In short: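 Growth of the mutant yeast strain after compound exposure, normalised to vehicle-only cultures.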

[15] = at 5.0 µM (retest, dose inferred, filed as 0.5)
[16] = at 50.0 µM (retest, dose inferred, filed as 5.0)

Measured: growth inhibition

S=c1[nH]nc(Cc2ccccc2)c(=S)[nH]1
inactive: [1]; at 1.2 µM -47% | [1]; at 3.7 µM -14% | [1]; at 11.0 µM 30% | [2]; at 1.2 µM -22% | [2]; at 3.7 µM -10% | [2]; at 11.0 µM -11% | [2]; at 33.0 µM 16% | [2]; at 100.0 µM 48% | [3]; at 1.2 µM -17% | [3]; at 3.7 µM -6% | [3]; [15] 63% | [3]; at 11.0 µM 36% | [3]; [16] 55% | [4]; at 1.2 µM -8% | [4]; at 3.7 µM -6% | [4]; [15] 7% | [4]; at 11.0 µM 29% | [4]; at 50.0 µM 64.2% | [5]; at 1.2 µM -3% | [5]; at 3.7 µM 26% | [5]; at 11.0 µM 69% | [6]; [15] 41% | [7]; at 1.2 µM 26% | [7]; at 3.7 µM 25% | [7]; at 11.0 µM 35% | [8]; [15] 45% | [8]; [16] 67% | [8]; at 50.0 µM 39.4% | [9]; at 1.2 µM 16% | [9]; at 3.7 µM 21% | [9]; [15] 46% | [9]; at 11.0 µM 51% | [10]; at 1.2 µM -40% | [10]; at 3.7 µM -1% | [10]; at 11.0 µM 62% | [11]; at 1.2 µM 14% | [11]; at 3.7 µM 34% | [12]; at 1.2 µM 2% | [12]; at 3.7 µM 10% | [12]; at 11.0 µM 64% | [13]; [15] 53% | [13]; [16] 60% | [14]; at 1.2 µM 9% | [14]; at 3.7 µM 3% | [14]; at 11.0 µM 42%
active: [1]; at 33.0 µM 92% | [1]; at 100.0 µM 97% | [3]; at 33.0 µM 89% | [3]; at 50.0 µM 72.6% | [3]; at 100.0 µM 95% | [4]; at 33.0 µM 91% | [4]; [16] 75% | [4]; at 100.0 µM 96% | [5]; at 33.0 µM 94% | [5]; at 100.0 µM 97% | [6]; [16] 83% | [6]; at 50.0 µM 86.3% | [7]; at 33.0 µM 91% | [7]; at 100.0 µM 96% | [9]; at 33.0 µM 94% | [9]; [16] 79% | [9]; at 50.0 µM 71.2% | [9]; at 100.0 µM 97% | [10]; at 33.0 µM 94% | [10]; at 100.0 µM 95% | [11]; at 11.0 µM 77% | [11]; at 33.0 µM 96% | [11]; at 100.0 µM 96% | [12]; at 33.0 µM 95% | [12]; at 100.0 µM 97% | [13]; at 50.0 µM 75.2% | [14]; at 33.0 µM 94% | [14]; at 100.0 µM 97%

CCCCCCCCCC/C=C\CC(=O)O
inactive: [1]; at 1.2 µM -1% | [1]; at 3.7 µM -2% | [1]; at 11.0 µM -3% | [1]; at 33.0 µM 2% | [2]; at 1.2 µM -4% | [2]; at 3.7 µM 3% | [2]; at 11.0 µM 11% | [2]; at 33.0 µM 22% | [2]; at 100.0 µM 47% | [3]; at 1.2 µM 0% | [3]; at 3.7 µM -1% | [3]; [15] -1% | [3]; at 11.0 µM 17% | [3]; at 33.0 µM 18% | [3]; at 50.0 µM -10.8% | [4]; at 1.2 µM -3% | [4]; at 3.7 µM 0% | [4]; [15] 5% | [4]; at 11.0 µM 1% | [4]; at 33.0 µM 8% | [4]; at 50.0 µM -0.8% | [5]; at 1.2 µM 0% | [5]; at 3.7 µM 1% | [5]; at 11.0 µM 9% | [5]; at 33.0 µM 33% | [6]; [15] -1% | [6]; at 50.0 µM 6.35% | [7]; at 1.2 µM -3% | [7]; at 3.7 µM -1% | [7]; at 11.0 µM -1% | [7]; at 33.0 µM -5% | [8]; [15] 7% | [8]; [16] 14% | [8]; at 50.0 µM 9.65% | [9]; at 1.2 µM -2% | [9]; at 3.7 µM -4% | [9]; [15] 1% | [9]; at 11.0 µM -8% | [9]; at 33.0 µM -3% | [9]; [16] 1% | [9]; at 50.0 µM 36.1% | [10]; at 1.2 µM -2% | [10]; at 3.7 µM 6% | [10]; at 11.0 µM -3% | [10]; at 33.0 µM 3% | [11]; at 1.2 µM 0% | [11]; at 3.7 µM -4% | [11]; at 11.0 µM -3% | [11]; at 33.0 µM 11% | [12]; at 1.2 µM -3% | [12]; at 3.7 µM -2% | [12]; at 11.0 µM 2% | [12]; at 33.0 µM 31% | [13]; [15] 4% | [13]; at 50.0 µM -21.2% | [14]; at 1.2 µM -3% | [14]; at 3.7 µM 2% | [14]; at 11.0 µM -1% | [14]; at 33.0 µM 48%
active: [1]; at 100.0 µM 97% | [3]; [16] 81% | [3]; at 100.0 µM 99% | [4]; [16] 74% | [4]; at 100.0 µM 99% | [5]; at 100.0 µM 99% | [6]; [16] 89% | [7]; at 100.0 µM 73% | [9]; at 100.0 µM 98% | [10]; at 100.0 µM 98% | [11]; at 100.0 µM 99% | [12]; at 100.0 µM 99% | [13]; [16] 87% | [14]; at 100.0 µM 99%
